Assay results taken from PubChem BioAssay (NCI).
Compounds without any hit were thinned out: in the full panel of roughly 83,000, 20% have a hit.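 For each line, cells grew in 96-well plates with the test compound present at a single concentration for 48 hours.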 Active and inactive are the calls of the source. The calls were made as follows: active = growth percent below 10; inactive = the rest.

Assays:
Assay in all cases: NCI-60 one-dose screen, 48 h (100 = growth as untreated, 0 = no growth, -100 = all killed)
Conditions in all cases: 10 µM unless noted
[1] = test system: SR leukemia
[2] = test system: RPMI-8226 leukemia
[3] = test system: OVCAR-8 ovarian
[4] = test system: OVCAR-5 ovarian
[5] = test system: OVCAR-4 ovarian
[6] = test system: SK-OV-3 ovarian
[7] = test system: IGROV1 ovarian
[8] = test system: OVCAR-3 ovarian
[9] = test system: HS 578T breast
[10] = test system: NCI/ADR-RES ovarian

Measured: growth

COc1ccccc1NS(=O)(=O)c1cccc(C(=O)Nc2ccc(Br)cc2)c1
inactive: [1] 50.4% | [2] 38.4% | [3] 57.6% | [4] 68.9% | [5] 35.3% | [6] 44.1% | [7] 46.6% | [8] 45.8% | [9] 73.8% | [10] 27.6%

COc1ccc(CCn2cncc2-c2c[nH]c3ccccc23)cc1
inactive: [1] 93.3% | [2] 73.4% | [3] 93.5% | [4] 90.2% | [5] 79.4% | [6] 87.7% | [7] 56.4% | [8] 88.4% | [9] 78.2% | [10] 87.6%

O=C(Cc1ccc(/C=C/C(=O)c2ncc[nH]2)cc1)Nc1ccc(Cl)cc1
inactive: [4] 41.7% | [5] 37.5% | [6] 64.3% | [7] 27.9% | [10] 19.5%
active: [1] 0.986% | [2] -29.2% | [3] -6.61% | [8] -4.9% | [9] 5.07%

CN1CCN(C(=O)[C@]23CCC(C)(C)C[C@H]2C2=CC[C@@H]4[C@@]5(C)C/C(=C/c6ccncc6)C(=O)C(C)(C)[C@@H]5CC[C@@]4(C)[C@]2(C)CC3)CC1
inactive: [3] 55.3% | [4] 86.9% | [5] 57.4% | [6] 77.6% | [7] 74.4% | [8] 47.2% | [9] 50.4% | [10] 56.3%
active: [1] 7.07% | [2] 7.22%

Oc1cccc(CCc2ccc(Oc3cc(CCc4cccc(O)c4)cc(O)c3O)cc2)c1
inactive: [1] 35.9% | [2] 39.5% | [3] 75.3% | [4] 107% | [5] 58.9% | [6] 94.8% | [7] 41.7% | [8] 63.8% | [9] 84.4% | [10] 82.1%

c1ccc2cc(Cn3c(-c4cccc5ccccc45)[n+](Cc4ccc5ccccc5c4)c4c5ccccc5c5ccccc5c43)ccc2c1
inactive: [10] 17.7%
active: [1] -56% | [2] -38.7% | [3] -67% | [4] -76.7% | [5] -80% | [6] -79.4% | [7] -71.8% | [8] -89.4% | [9] -42.1%

Cc1nc(N)nc(N[C@@H](C)c2nc3cccc(NCc4ccc(C(=O)NO)cc4)c3c(=O)n2-c2ccccc2)n1
inactive: [1] 33.3% | [2] 17.2% | [3] 70.3% | [4] 90.5% | [5] 92.2% | [6] 86.7% | [7] 69.5% | [8] 85.9% | [9] 72.1% | [10] 103%

CCOC(=O)Nc1ccc(-c2ccc3c(c2)NC(=O)/C3=C\c2ccc[nH]2)cc1
inactive: [1] 19.3% | [2] 100% | [3] 105% | [4] 72.8% | [5] 45% | [6] 91% | [7] 94.1% | [8] 106% | [9] 106% | [10] 102%

COc1ccc(C(=O)NNc2nc(Cl)nc(N3CCN(C(c4ccccc4)c4ccccc4)CC3)n2)cc1
inactive: [2] 84.2% | [3] 34.1% | [4] 96.9% | [5] 20.5% | [6] 101% | [9] 67.1% | [10] 50%
active: [1] -29.6% | [7] -59.7% | [8] -71.5%

Nc1c(C(=O)Nc2ccnc3ccccc23)sc2nc3c(cc12)CN(Cc1ccccc1)CC3
inactive: [1] 35.5% | [2] 38.8% | [3] 69.5% | [4] 94.1% | [5] 78.6% | [6] 98.9% | [7] 86.4% | [8] 85.1% | [9] 89.9% | [10] 69.2%

COc1cc2c(cc1OC)C(=O)/C(=C/c1cc(C)c(O)c(C)c1)S2
inactive: [1] 18.7% | [2] 21.6% | [3] 37% | [4] 64.7% | [5] 84.7% | [6] 52.1% | [7] 35.6% | [9] 36.8% | [10] 15.3%
active: [8] -5.93%

O=C(c1nc2ccccc2[nH]1)C1C(c2ccc(Br)cc2)C2CC3CCCC[C@H]3N2[C@@]12C(=O)Nc1cc(Cl)ccc12 (stereo not given in full)
inactive: [1] 31.3% | [2] 17% | [3] 58.5% | [4] 46.8% | [5] 34.7% | [6] 67.6% | [7] 28.8% | [8] 34.3% | [9] 66.8% | [10] 46.7%

CCOC(=O)c1cc(C(=O)c2ccc(Br)cc2)n2ccc(/C=C/c3cc[n+](CC(=O)c4ccc(OC)cc4)cc3)cc12
inactive: [2] 45.7% | [3] 59.9% | [4] 102% | [5] 86.7% | [6] 114% | [7] 86% | [8] 102% | [9] 129% | [10] 87.5%
active: [1] -2.64%

Cc1ccc(-c2csc(NC(=O)CSc3nc(-c4ccccc4)cc(=O)[nH]3)n2)cc1
inactive: [1] 101% | [2] 78.3% | [3] 94.2% | [4] 95.8% | [5] 105% | [6] 92.4% | [7] 77.2% | [8] 101% | [9] 90.6% | [10] 93.4%

NS(=O)(=O)c1ccc(Cn2c(SCC(=O)N/N=C/c3ccccc3O)nc3ccccc3c2=O)cc1
inactive: [1] 26.6% | [2] 49.7% | [3] 44.3% | [4] 68.4% | [5] 40.7% | [6] 73% | [7] 62.3% | [8] 13.4% | [9] 71.6% | [10] 98.3%

COc1ccc(C(=O)/C=C/c2cc3ccccc3n3nnnc23)cc1
inactive: [1] 92.3% | [2] 98.7% | [3] 109% | [4] 108% | [5] 106% | [6] 102% | [7] 109% | [8] 113% | [9] 106% | [10] 113%

COc1cc2nc(-c3ccc(Cl)cc3)cc(OCCCN3CCC(O)CC3)c2cc1OC
inactive: [1] 15.9% | [2] 23.2% | [3] 42.9% | [4] 45.8% | [5] 68.7% | [6] 74.3% | [7] 33.2% | [8] 71.7% | [9] 66.9% | [10] 44.6%

O=C(/C=C(/C=C/c1csc2ccccc12)OB(F)F)/C=C/c1csc2ccccc12
inactive: [4] 60.6% | [6] 100% | [7] 11.3% | [10] 18.3%
active: [1] 3.63% | [2] -12% | [3] -9.55% | [5] -0.888% | [8] -14.2% | [9] 3.47%

Cc1ccc(/C=C(/C#N)n2nnc3cccc(F)c32)cc1
inactive: [5] 23% | [6] 27.8% | [7] 17.6%
active: [1] 9.82% | [2] -4.51% | [3] 8.47% | [4] 0.132% | [8] -53.2% | [9] -14.8% | [10] -33.1%

CC(=O)N1N=C(c2ccc(-n3ccc(C(F)(F)F)n3)c(F)c2)CC1c1ccc[nH]1 (stereo not given)
inactive: [1] 92.8% | [2] 80.8% | [3] 98.9% | [4] 105% | [5] 102% | [6] 118% | [7] 112% | [8] 107% | [9] 106% | [10] 104%

NC(=NCCCOc1ccc(F)cc1)Nc1ccc(Cl)cc1
inactive: [1] 72% | [2] 85.3% | [3] 90.1% | [4] 54.5% | [5] 46% | [6] 75.6% | [7] 30.9% | [8] 89.6% | [9] 81.9% | [10] 77.3%

COc1cc(CC(=O)c2ccc(O)c(OC)c2)ccc1O
inactive: [1] 90.1% | [2] 97.9% | [3] 97.9% | [4] 97.9% | [5] 103% | [6] 99.7% | [7] 111% | [8] 105% | [9] 98.5% | [10] 100%

Cn1cc(CC2CC(=O)N(c3ccccc3)C2=O)sc1=NC(=O)c1ccccc1 (stereo not given)
inactive: [1] 96% | [2] 105% | [3] 104% | [4] 95.2% | [5] 103% | [6] 97.1% | [7] 93.1% | [8] 99.2% | [9] 89.8% | [10] 97.5%

C=CC(=O)N[C@@H](/C=C/C(=O)OCC)Cc1ccc(-c2cc(Cl)cc(Cl)c2)cc1
active: [1] 7.26% | [2] -2.44% | [10] 8.7%
inactive: [3] 16.8% | [4] 55.8% | [5] 10.7% | [6] 26.7% | [7] 36.2% | [8] 13.5% | [9] 40.3%

COc1cc(/C=C/c2cc(O)c(C(C)=O)c(O)c2)cc2c1O[C@]1(C)CC[C@@H](O)C(C)(C)[C@H]1C2
active: [2] -7.38%
inactive: [1] 29.9% | [3] 67.7% | [4] 89.8% | [5] 90.8% | [6] 66.1% | [7] 60.3% | [8] 61.4% | [9] 25.4% | [10] 74.2%

O=C1Nc2cc(-c3ccc(NS(=O)(=O)c4ccccc4)cc3)ccc2/C1=C/c1ccc[nH]1
inactive: [2] 77.8% | [3] 97.1% | [4] 52% | [5] 68.7% | [6] 79.1% | [7] 93.1% | [8] 108% | [9] 97.7% | [10] 92.6%
active: [1] 6.67%
